# A selection: hits, their analogues and other compounds. The true share with any hit is near 10%.
# LMNA splice mod: changes lamin A minigene splicing in HeLa cells; Potency, µM (highest dose often 46.1 µM), inactives show at the top dose ratio change, negative = inhibition, usual class: inhibitors; hit rate 0.01% among 200,000; HeLa LMNA splicing GFP/RFP minigene ratio, 48 h; AID 1487; active = well fitted inhibition curve with a large enough effect in the signal ratio, with a control signal flat, not every such curve was filed as active; inconclusive = small, poorly fitted or top-dose-only effect, or effect the other way, or a change in a side signal; the % refers to the signal ratio; also: potency is read from the fitted curve at half-maximal effect
#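 S3 HeLa cells stably expressing lamin A-EGFP splicing minigene plus DsRed2, 600 cells/well, 48 h compound exposure at 37C. Laser-scanning cytometry; analysed as GFP (500-530 nm)/RFP (575-640 nm) total intensity ratio; 0.5% DMSO vehicle.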
# ALDH1A1 inh: inhibitors of human aldehyde dehydrogenase 1A1; Potency, µM (top dose mostly 75.3 µM), for the others: at the top dose activity, negative = inhibition, hits mostly inhibitors; hit rate 7.3% among 220,000; Purified ALDH1A1, NADH fluorescence, propionaldehyde substrate; P00352;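 also: potency is read from the fitted curve at half-maximal effect; plate controls were no enzyme wells and a reference inhibitor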
# HPGD inh: inhibitors of human 15-hydroxyprostaglandin dehydrogenase (HPGD). P15428. purified HPGD, NADH fluorescence kinetic, PGE2 substrate. Potency, µM, inactives show at the top dose activity change, negative = inhibition, actives largely listed as inhibitors. hit rate 4.3% among 150,000. AID 894; also: potency is read from the fitted curve at half-maximal effect
# Target sequence (P15428 whole entry, looked up): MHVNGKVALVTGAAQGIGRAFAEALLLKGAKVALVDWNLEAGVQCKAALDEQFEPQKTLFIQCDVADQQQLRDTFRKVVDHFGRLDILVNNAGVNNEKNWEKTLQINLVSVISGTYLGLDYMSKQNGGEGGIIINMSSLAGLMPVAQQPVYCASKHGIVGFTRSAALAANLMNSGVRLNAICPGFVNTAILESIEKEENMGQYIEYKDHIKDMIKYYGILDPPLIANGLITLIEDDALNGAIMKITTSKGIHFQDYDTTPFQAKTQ
#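 NADH formation kinetics: reaction with 30 uM PGE2 and 1 mM NAD+ (final), 20 nM enzyme, Tris-HCl pH 8 with Tween 20, after 15 min compound preincubation at room temperature. Fluorescence change, last versus first of five reads.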
# PNC assembly inh: blocks assembly of the perinucleolar compartment; hit rate 3.1% among 140,000; PC3M PTB-GFP, PNC prevalence imaging, 16 h; hits give low values; AID 2417; activity change (PNC), negative = inhibition, % at 10 µM;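 active = readout at or below -70, meaning at least 70% loss of cells showing the perinucleolar compartment, a nuclear body marking cancer cells; inconclusive = readout between -30 and a set limit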;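 also: plate controls were DMSO wells for no effect and camptothecin positive control wells for full effect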
#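 Read-out is percentage of cells bearing a perinucleolar compartment, from automated 20x imaging of fixed, Hoechst-stained PC3M PTB-GFP cells. Cells were seeded 4 h, then exposed 16 h to compound (23 nl of library stock) in duplicate plates.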
# Luc counter: counter-screen: inhibitors of Kinase-Glo firefly luciferase; Q27757; Kinase-Glo luciferase, ATP luminescence, 8 min; Potency, µM (highest dose often 38.3 µM), without a hit: top-dose activity change, negative = inhibition, actives largely listed as inhibitors; hit rate 0.28% among 200,000; AID 1379; active = well fitted inhibition curve with a large enough effect; inconclusive = small, poorly fitted or top-dose-only effect; also: potency is read from the fitted curve at half-maximal effect; nearly all actives have a fitted effect of over 60% in size
#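 Substrate mix (final 50 mM imidazole pH 7.2, 50 mM KCl, 7 mM MgCl2, 10 uM ATP, 0.01% Tween 20, 0.05% BSA) plus pin-tool compound, then Kinase-Glo detection mix; 8 min ambient, luminescence read.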
# IMPase inh: IMPase inhibition in cells | P97697 | 120,000 tested, under 10 active | CHO-M1 cells, IP1 accumulation, HTRF TR-FRET ratio | inhibition (IP1 accumulation), % at 46.1 µM | AID 901; active = well fitted curve in the direction sought with a large enough effect in the signal ratio, not every such curve was filed as active; inconclusive = small, poorly fitted or top-dose-only effect, or a change in a side signal; inactive = no such curve, though single readings can be large or run the other way; the % refers to the signal ratio;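 also: cells stimulated with carbachol in lithium chloride buffer; plate controls were DMSO basal wells for no effect and reference inhibitor wells for full effect; higher means more IMPase inhibition seen as more IP1 and lower FRET ratio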
# Target sequence (P97697 whole entry, looked up): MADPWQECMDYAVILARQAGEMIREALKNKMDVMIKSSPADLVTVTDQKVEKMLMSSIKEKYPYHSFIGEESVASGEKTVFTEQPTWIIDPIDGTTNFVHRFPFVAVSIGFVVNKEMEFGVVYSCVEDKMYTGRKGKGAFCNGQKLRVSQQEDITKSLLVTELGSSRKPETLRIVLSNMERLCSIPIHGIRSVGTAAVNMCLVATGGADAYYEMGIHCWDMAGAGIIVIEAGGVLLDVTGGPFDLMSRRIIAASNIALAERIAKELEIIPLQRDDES
#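 Seeded CHO-M1 cells were dosed with compound at up to 46 uM, stimulated with carbachol for 30 min, then lysed in IP-One detection reagents. Higher IP1 lowers the TR-FRET signal.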
# * marks the source's active call; other numbers are inactive results; ? = inconclusive; / = no result given; ! = not confirmed by another sample; [ ] = remark or other dose. Unless noted, calls follow the shape of the dose curve; as a rule, active = well fitted inhibition curve with a large enough effect (not every such curve was filed as active); inconclusive = small, poorly fitted or top-dose-only effect, or another doubt; inactive = no such curve, though single readings can be large or run the other way. Unless noted, % is scaled to controls: 0 for no effect and ±100 for the full control effect.
SMILES,LMNA splice mod,ALDH1A1 inh,HPGD inh,PNC assembly inh,Luc counter,IMPase inh
Cc1[nH]c2ccccc2c1C1C(c2ccccc2)=NN=C(C(C)C)N1O (stereo not given),5%,-11%,-17%,-103*,4%,15
Cc1ccc(OCC(=O)Nc2ccccc2Sc2ccccc2)c([N+](=O)[O-])n1,?,1%,-1%,-107*,4%,/
COc1c(C=O)c(O)cc2c1C(=O)c1ccccc1C2=O,/,3.5µM*,/,/,/,/
Cc1cccc(C)c1NC(=O)c1ccc([N+](=O)[O-])s1,?,11%,-8%,13,-3%,/
N#Cc1cn(-c2ccccc2)nc1-c1ccco1,-1%,28µM*,-13%,-21,-1%,5
c1cncc(CNc2cc(-c3ccoc3)ncn2)c1,-15%,?,/,/,/,/
CCc1nc(OCC(=O)c2ccccc2)c(C#N)c2c1COC(C)(C)C2,-4%,6.3µM*,-13%,-15,15%,6
Cc1cccc(CNc2cc(-c3ccoc3)ncn2)c1,?,?,20µM*,/,-3%,/
C/C(=N\NC(=O)C1(C)CC1(Br)Br)c1ccc([N+](=O)[O-])cc1 (stereo not given),16%[46 µM],-3%,/,/,3%,/
S=c1[nH]nc(C2CCCCC2)n1/N=C/c1ccco1,16%,?,?,-11,-2%,/
COc1ccccc1CN1C(=O)CCC1(C)C(=O)NC1CCCCCC1 (stereo not given),-2%,3%,3%,?,-1%,8
O=C(COS(=O)c1ccccc1)Nc1cc(Cl)ccc1N1CCOCC1 (stereo not given),/,1.3µM*,/,/,1%,/
COc1ccc(C2NC(=O)NC(O)(C(F)(F)F)C2C(=O)c2ccccc2)cc1OC (stereo not given),4%,32µM*,-5%,-8,3%,3
CC(=O)O[C@]1(C(C)=O)CC[C@H]2[C@@H]3C[C@H](C)C4=CC(=O)CC[C@]4(C)[C@H]3CC[C@@]21C,?,32µM*!,-1%,13,-3%,/
Cc1ccccc1CSc1nnc(C)c(=O)[nH]1,-1%,?,?,20,2%,4
COc1ccc(/C=C(\C#N)C(=O)OC2CCOC2=O)cc1 (stereo not given),?,18µM*,/,/,0%,/
Cc1cccc(NC(=O)/C(C#N)=C\c2cn(CC(=O)O)c3ccccc23)c1,/,20µM*,/,/,5%,/
CC(C)N=C=NC(C)C,/,0%,-10%,/,/,/
CCOc1ccc2nc(NS(C)(=O)=O)sc2c1,3%,?,28µM*,26,-2%,-10
Cn1c(=O)c2c(nc(SCC(=O)c3ccccc3F)n2C)n(C)c1=O,/,18µM*,/,/,-1%,/
CCNC(=S)N=Nc1c(O)n(Cc2ccc(Cl)cc2)c2ccccc12,?,3.5µM*,-22%,-21,11%,/
COC(=O)NC(CCc1ccccc1)C(C(=O)OC)C(=O)OC (stereo not given),/,7%,-8%,/,-6%,/
Cc1ccc(-c2nc(SCC(N)=O)c(C#N)c3c2CCCC3)cc1,6%,?,?,?,8%,-7
O=S(=O)(NCCc1csc2nc(-c3ccccc3)nn12)c1ccc(Oc2ccccc2)cc1,27%[46 µM],/,/,/,/,/
C/C=C/C(=O)OCC(=O)Nc1nc2ccc(C)cc2s1,-6%,-6%,-12%,40,14%,-8
SMILES,LMNA splice mod,ALDH1A1 inh,HPGD inh,PNC assembly inh,Luc counter,IMPase inh
Cc1ccc(CNC(=O)c2c[nH]c3ccc(S(=O)(=O)Nc4ccc(C(C)C)cc4)cc3c2=O)cc1,-26%[46 µM],/,/,/,/,/
O=C1C2C(C(=O)N1/N=C/c1ccco1)C1C=CC2C12CC2 (stereo not given),-2%,10µM*,-15%,27,-1%,6
COCCn1c(=O)c(CCc2ccccc2)nc2cnc(N(C)C)nc21,-5%,?,/,/,/,/
O=C(N=Nc1c(O)[nH]c2ccccc12)c1ccco1,-11%[46 µM],-13%,/,/,10µM*,/
CCSc1nc2cc(OC)c(OC)cc2c(=O)n1CC,0%,8.9µM*,-13%,7,-4%,-4
COc1cccc([C@@H]2Oc3ccc(Br)cc3C(=O)[C@H]2OC(=O)NS(=O)(=O)c2ccc(C)cc2)c1,/,4%,-6%,/,1%,/
CC1Cc2ccccc2N1S(=O)(=O)c1nnc(NC(=O)c2ccccc2Br)s1 (stereo not given),-20%[46 µM],/,/,/,/,/
CO[C@H]1COC(=O)C/C=C\[C@@H](C)[C@H](OC)COC(=O)[C@H]2CCCN2C(=O)C/C=C\[C@@H]1C,/,1%[13.5 µM],/,/,/,/
O=C(NC(=S)Nc1ccccc1)c1ccc(-c2ccccc2)cc1,-3%,?,-15%,-7,1%,/
O=C(c1ccc(C(F)(F)F)cc1)N1CCCCC1,-7%,-3%,2.8µM*,43,5%,?
O=C1CN(C(=O)c2ccccc2)c2ccccc2N1,3%,0%,-17%,-2,0%,8
C=CCOC(=O)N[C@@H](c1ccc(Br)cc1)C(C(C)=O)C(C)=O,/,10%,-10%,/,2%,/
CN(C)c1ccc(C(CNC(=O)c2ccc(C(C)(C)C)cc2)N2CCCC2)cc1 (stereo not given),-11%[46 µM],/,/,/,/,/
CCOC(=O)c1ccc(NCC(O)COc2ccccc2)cc1 (stereo not given),-5%,5%,-4%,-119*,3%,5
O=S(=O)(CCn1cccc1)CCn1cccc1,-1%,5%,-9%,-100*,-1%,-1
CCOC(=O)c1[nH]c(C)c(CCC(=O)N2CCN(c3ccc(OC)cc3)CC2)c1C,9%[46 µM],/,/,/,/,/
CCCCCn1ccc(=N)cc1,?,?,-1%,-84*,-2%,6
COc1ccc(-n2nnc3c(=O)n(Cc4cccc(C)c4)cnc32)cc1,13%,-15%,16µM*,-28,0%,9
Cc1ccc(-n2nc(C)c3c2OC(N)=C(C#N)C3c2ccccc2F)cc1 (stereo not given),-11%,4µM*,-14%,4,1%,6
COC(=O)c1ccccc1NC(=O)Cn1nc(C(F)(F)F)c2c1CCCC2,/,/,/,/,/,12
COC(=O)[C@H]1O[C@@H](c2cc(OC)c(C)c(OC)c2OCc2ccccc2)[C@H](C)[C@@H]2O[C@]12C,/,-1%,-9%,/,-3%,/
CC(=O)c1sc(NC(=O)c2ccco2)nc1-c1ccccc1,-8%,2%,11µM*,3,5%,6
Cc1ccc(N2C(=O)C3C(C2=O)C2C=CC3C23CC3)c([N+](=O)[O-])c1 (stereo not given),1%[46 µM],2.5µM*,/,/,0%,/
CCOC(=O)CC(C(=O)OCC)P(=O)(c1ccccc1)c1ccccc1 (stereo not given),4%,10µM*,-3%,-23,-3%,3
Fc1ccc(-c2nnc3n2CCCCC3)cc1,12%[46 µM],-3%,/,/,-3%,/
Cc1ccccc1OCC1Cn2c(nc3c2c(=O)[nH]c(=O)n3C)O1 (stereo not given),-3%,-19%,-5%,22,-1%,-7

# Assay outcomes deposited in PubChem by National Center for Advancing Translational Sciences (NCATS).
